Laboratory results taken from the supplement of paper PMC4466140.

B1: unnamed (peptide)
chain: GKLKHIPRRPYEIER

biological target: AgAbp1; assay: SPOT peptide array binding signal intensity (averaged, normalized) (arbitrary units (background-subtracted, floor 0; scale differs between SH3 domains)); higher = stronger binding of the SH3 domain to the peptide
Procedure, shortened: (§1)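 SH3 domains from four yeast species were expressed as GST fusions in E. coli BL21(DE3) and purified on glutathione Sepharose. Each was incubated at 10 μg/ml overnight at 4°C in TBS-based blocking buffer on cellulose membranes bearing synthetic 15-mer peptides, in which serines replaced cysteines. Bound protein was detected with anti-GST antibody, an HRP anti-mouse secondary and luminol, then imaged and quantified with Genespotter. The binding signal is the normalized, background-subtracted spot intensity averaged over replicates, in arbitrary units that are not the same from one domain to another.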

Binder | SPOT peptide array binding signal intensity
B1 | 3.5

biological target: AgBbc1; assay: as above
Procedure, shortened: as §1

Binder | SPOT peptide array binding signal intensity
B1 | 102

biological target: AgBem1-D1; assay: as above
Procedure, shortened: as §1

Binder | SPOT peptide array binding signal intensity
B1 | 14

biological target: AgBzz1-D1; assay: as above
Procedure, shortened: as §1

Binder | SPOT peptide array binding signal intensity
B1 | 11

biological target: AgBzz1-D2; assay: as above
Procedure, shortened: as §1

Binder | SPOT peptide array binding signal intensity
B1 | 10.5

biological target: AgCyk3; assay: as above
Procedure, shortened: as §1

Binder | SPOT peptide array binding signal intensity
B1 | 1.5

biological target: AgFus1; assay: as above
Procedure, shortened: as §1

Binder | SPOT peptide array binding signal intensity
B1 | 10

biological target: AgHof1; assay: as above
Procedure, shortened: as §1

Binder | SPOT peptide array binding signal intensity
B1 | 5.5

biological target: AgHse1; assay: as above
Procedure, shortened: as §1

Binder | SPOT peptide array binding signal intensity
B1 | ≤ 0

biological target: AgLsb1; assay: as above
Procedure, shortened: as §1

Binder | SPOT peptide array binding signal intensity
B1 | 1

biological target: AgLsb4; assay: as above
Procedure, shortened: as §1

Binder | SPOT peptide array binding signal intensity
B1 | 12

biological target: AgMyo5; assay: as above
Procedure, shortened: as §1

Binder | SPOT peptide array binding signal intensity
B1 | 0.25

biological target: AgNbp2; assay: as above
Procedure, shortened: as §1

Binder | SPOT peptide array binding signal intensity
B1 | ≤ 0

biological target: AgRvs167; assay: as above
Procedure, shortened: as §1

Binder | SPOT peptide array binding signal intensity
B1 | 1.83

biological target: AgSho1; assay: as above
Procedure, shortened: as §1

Binder | SPOT peptide array binding signal intensity
B1 | ≤ 0

biological target: AgSla1-D1-D2; assay: as above
Procedure, shortened: as §1

Binder | SPOT peptide array binding signal intensity
B1 | ≤ 0

biological target: AgSla1-D3; assay: as above
Procedure, shortened: as §1

Binder | SPOT peptide array binding signal intensity
B1 | 0.75

biological target: CaAbp1-D1; assay: as above
Procedure, shortened: as §1

Binder | SPOT peptide array binding signal intensity
B1 | 129

biological target: CaAbp1-D2; assay: as above
Procedure, shortened: as §1

Binder | SPOT peptide array binding signal intensity
B1 | 1

biological target: CaBbc1; assay: as above
Procedure, shortened: as §1

Binder | SPOT peptide array binding signal intensity
B1 | 552

biological target: CaBem1-D1; assay: as above
Procedure, shortened: as §1

Binder | SPOT peptide array binding signal intensity
B1 | 5

biological target: CaBzz1-D1; assay: as above
Procedure, shortened: as §1

Binder | SPOT peptide array binding signal intensity
B1 | 116

biological target: CaBzz1-D2; assay: as above
Procedure, shortened: as §1

Binder | SPOT peptide array binding signal intensity
B1 | 67.5

biological target: CaCyk3; assay: as above
Procedure, shortened: as §1

Binder | SPOT peptide array binding signal intensity
B1 | 67.5

biological target: CaFus1; assay: as above
Procedure, shortened: as §1

Binder | SPOT peptide array binding signal intensity
B1 | ≤ 0

biological target: CaHof1; assay: as above
Procedure, shortened: as §1

Binder | SPOT peptide array binding signal intensity
B1 | ≤ 0

biological target: CaHse1; assay: as above
Procedure, shortened: as §1

Binder | SPOT peptide array binding signal intensity
B1 | 1.5

biological target: CaLsb1; assay: as above
Procedure, shortened: as §1

Binder | SPOT peptide array binding signal intensity
B1 | ≤ 0

biological target: CaLsb4; assay: as above
Procedure, shortened: as §1

Binder | SPOT peptide array binding signal intensity
B1 | 40

biological target: CaMyo5; assay: as above
Procedure, shortened: as §1

Binder | SPOT peptide array binding signal intensity
B1 | ≤ 0
